Hits are enriched below; roughly 4.8% of the tested compounds scored in any of these assays.
ALOX15 inhib = blocks human 15-lipoxygenase activity. P16050. purified 15hLO-1, xylenol orange hydroperoxide absorbance. Potency, µM (highest dose often 57.1 µM), for the others: at the highest dose activity change, negative = inhibition, most hits filed as inhibitors. 74,000 compounds, 1.4% hits. AID 887; further: on the % scale 0 is the no-effect control and ±100 the full control effect; nearly all actives have a fitted effect of over 55% in size
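Quantitative HTS in 25 mM Hepes pH 7.5 containing 0.01% Triton X-100: human 15hLO-1 at 40 nM, arachidonic acid at 50 uM, 6 min turnover. Product quantified via ferrous oxidation/xylenol orange, 573:405 nm absorbance ratio.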
ERK AVP inh = vasopressin-driven ERK pathway inhibition; HEK293-V1b, vasopressin-stimulated pERK AlphaScreen; Potency, µM (series often up to 57.5 µM), without a hit: at the top dose activity, negative = inhibition, usual class: inhibitors; 72,000 compounds, 0.99% hits; AID 995; further: on the % scale 0 is the no-effect control and ±100 the full control effect; nearly all actives have a fitted effect of over 55% in size
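qHTS, compounds titrated on V1b-expressing HEK293 cells. Preincubation 30 min at 37C, vasopressin 25 nM for 5 min, lysis 10 min, bead incubation 5 hr at room temperature.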
TSHR ag = TSH receptor (human) agonism | P16473 | HEK293-CNG-TSHR cells (CNG channel as cAMP sensor), membrane potential dye, cAMP | Potency, µM (doses to about 57.1 µM), without a hit: at the top dose activation, most hits filed as activators | 73,000 compounds, 0.48% hits | AID 926; active means well fitted activation curve with a large enough effect in the main read-out, with a control signal flat, not every such curve was filed as active; inconclusive means small, poorly fitted or top-dose-only effect, or a change in a side signal; inactive means no such curve, though single readings can be large or run the other way; % of control where 0% means no effect;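 further: the control signal comes from parental cells without the receptor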
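HEK 293 cells stably expressing TSHR and a modified CNG channel, with CNG-only parental cells as counterscreen, were preloaded 60 min at room temperature with membrane potential dye containing 100 uM RO 20-1724. Compound exposure was 30 min, and depolarization was read as fluorescence at 590 nm.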
HEK293 cAMP cs = raises cAMP in parental HEK293 cells, TSHR agonist counter-screen. parental HEK293 CNG cAMP sensor, membrane potential fluorescence. Potency, µM (titrated, usually from 57.1 µM), inactives show top-dose activation, most hits filed as activators. 73,000 compounds, 2.5% hits. AID 938; further: % of control where 0% means no effect; nearly all actives have a fitted effect of over 55% in size
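Counterscreen for endogenous-receptor signalling: CNG-channel HEK 293 cells report cAMP rise by membrane depolarization. After 60 min dye equilibration with 100 uM RO 20-1724, compounds incubated 30 min before bottom-read fluorescence at 590 nm.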
Caspase-1 inhib = blocks human caspase-1 allosterically or competitively | Caspase-1 enzyme, Ac-WEHD-AFC fluorogenic rate | 75,000 compounds, 0.03% hits | AID 900 | Potency, µM (highest dose often 57.5 µM), for the others: at the highest dose activity change, negative = inhibition, most hits filed as inhibitors;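 further: plate controls were vehicle for no effect and no substrate for full effect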
Casp7 inh = allosteric or competitive inhibitors of human caspase-7 | 75,000 compounds, 0.02% hits | Potency, µM (doses to about 57.5 µM), without a hit: at the top dose activity change, negative = inhibition, hits mostly inhibitors | recombinant caspase-7, Ac-DEVD-AFC fluorescence rate | P55210; active means well fitted inhibition curve with a large enough effect in the main read-out, with a control signal flat, not every such curve was filed as active; inconclusive means small, poorly fitted or top-dose-only effect, or a change in a side signal; further: % of control where 0% means no effect
* = called active by the depositor; ? = inconclusive; · = no result shown; [ ] = another dose, or the depositor's remark. Unless noted, the call rests on the fitted dose curve; in most records, active means well fitted curve in the direction sought with a large enough effect; inconclusive means small, poorly fitted or top-dose-only effect, or another doubt; inactive means no such curve, though single readings can be large; an effect the other way counts as inactive or inconclusive. Potency means the concentration at half of the fitted maximal effect.

SMILES	ALOX15 inhib	ERK AVP inh	TSHR ag	HEK293 cAMP cs	Caspase-1 inhib	Casp7 inh
N#C/C(C(N)=O)=c1/ccc2c(c1)N1C3=C(CCCC3)CC3CCCCC31N=2 (stereo not given)	-17%	?	?	-106%	-11%	-10%
O=C(C1CCCN1S(=O)(=O)c1cccc2cccnc12)N1CCc2ccccc2C1 (stereo not given)	25µM*	?	?	?	-5%	-1%
COCCNc1ncnc2ccc(-c3ccccc3C(F)(F)F)cc12	25µM*	?	?	?	2%	-4%
COCCN(CCOC)S(=O)(=O)c1ccc(C(=O)Nc2nc(C)c(C(C)=O)s2)cc1	-27%	1%	-1%	5%	0%	-2%
O=C(Nc1ccccc1)N1CC2(CCN(C(=O)c3cnccn3)CC2)C1	6%	4%	0%	4%	0%	-4%
C=CCNc1oc(-c2cccc3ccccc23)nc1C#N	0.5µM*	?	-15%	-8%	·	?
O=C(OCc1nnc(-c2ccccc2)o1)c1cn(-c2ccccc2)nc1-c1ccccc1	-17%	25%	28%	16%	-4%	0%
CCOC(=O)c1cc(NC(=O)NCc2ccco2)c(C)nc1C	8%	-10%	10µM*	-7%[2.29 µM]	1%	-1%
Cc1cc(=S)[nH]c2ccccc12	?	-10%	5%	4%	-3%	-2%
Cc1ccc(C)c(Cn2c(CO)nc3ccccc32)c1	11%	-7%	?	25µM*	-1%	0%
COc1ccc(-c2cc(-c3ccccc3O)[nH]n2)cc1OC	?	?	5%	5%	-2%	-2%
O=C(OCc1c(Cl)nc2sccn12)c1cc2c(s1)CCCC2	9%	-1%	?	13µM*	0%	0%
Cc1ccc(C)n1-c1ccc(-c2nnc3n2CCCCC3)s1	8%	-6%	3%	12%	-10%	-8%
COc1ccc(-c2csc(N3CCC(C(N)=O)(N4CCCCC4)CC3)n2)cc1	-13%	25µM*	19%	8%	-3%	-6%
O=C(O)c1cccc(SSc2cccc(C(=O)O)c2)c1	2%[11.4 µM]	4%[11.5 µM]	-4%[11.4 µM]	10%[11.4 µM]	-1%[11.5 µM]	-1%[11.5 µM]
COc1ncc2nc(-c3cccs3)c(=O)n(C)c2n1	-8%	-14%	-8%	10%	·	?
CCOC(=O)CNC(=O)CSc1nc2cccnc2n1C1CCCCC1	-19%	?	-3%	11%	-1%	1%
CN(C)C(=O)c1ccc(-c2cc(-n3ccnc3)ncn2)cc1	25µM*	0%	11%	-9%	0%	-3%
COCCNC(=O)c1ccc(-n2c(=O)c(=O)[nH]c3ccccc32)cc1	-1%	·	0%	9%	-1%	-1%
CNc1ncnc2ccc(-c3ccccc3C#N)cc12	-9%	?	6%	-8%	0%	-2%
COC(=O)c1ccc(O)c(Sc2cc(C(=O)OC)ccc2O)c1	16µM*	-27%	51%	10%	-1%	2%
CC(C)CC(C(=O)Nc1oc(-c2ccco2)c(-c2ccco2)c1C#N)N1C(=O)c2ccccc2C1=O (stereo not given)	25µM*	?	-8%	-2%	?	?
Cc1ccc2oc(C(=O)NCc3ccc4c(c3)OCO4)c(C)c2c1	-14%	-4%	?	?	-3%	1%
N#CC(C#N)=c1ccc2c(c1)N1C3=C(CCCC3)CC3CCCCC31N=2 (stereo not given)	2%	2.5µM*	?	-87%	-1%	-4%
CCOC(=O)CCCCCCCCCCCCC1C=CCC1 (stereo not given)	13µM*	7%	·	·	1%	1%
CCOc1ccccc1OCc1nn2c(COc3ccccc3)nnc2s1	3.2µM*	6%	?	16µM*	-4%	-3%
c1ccc(CC2CCN(c3nc(N4CCOCC4)nc(N4CCOCC4)n3)CC2)cc1	-13%	-4%	7.9µM*	-1%	0%	-2%

High-throughput results (PubChem)
